Data on 75 compounds can be found in PubChem BioAssay AID602340 (Broad Institute, 2012).

Structures are written as SMILES. The campaign covered roughly 330,000 compounds. About 2,600 (0.79%) were called active. Many of the other results were omitted from the sample, so actives are more common in it than they were. Unmarked numbers belong to inactive results.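 Rule for the calls: active = mean ATP rescue above about 67%, or every replicate alone reaching that limit (limit read from the data, passing the limit was not always enough); inconclusive = no clear call, values can overlap the other calls; inactive = mean under the limit and some replicate under it.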

This test is described as follows: suppressors of statin myotoxicity in C2C12 myotubes, primary screen, cell-based, single point, plate reader (AID 602340).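 Note: myotubes were challenged with 10 µM simvastatin during compound exposure.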 The settings on record: C2C12 myotubes + simvastatin, ATP luminescence, 48 h; at 7.49 µM; stronger effect = higher value; scaled: DMSO 0, geranylgeraniol control 100.
With `COc1ccccc1NC(=O)N1C[C@H]2[C@@H](c3ccccc31)[C@H](CO)N2Cc1ccc2c(c1)OCO2`, the rescue of ATP level is 46.6%.
For the compound `C[C@H](NC(=O)C[C@@H]1CC[C@@H]2[C@H](COC[C@@H](O)CN2Cc2cc(F)ccc2F)O1)c1ccccc1`, the rescue of ATP level was 6.87%.
`O=C(NCCc1ccccc1)C1CC1`: the rescue of ATP level is 7.36%.
To `CC=Cc1ccc2n(c1=O)C[C@@H]1[C@@H](CO)[C@H](C(=O)NCC(F)(F)F)N(CCc3ccccc3)[C@H]21` (mixture of isomers) belongs -10.8%; to `CC(=O)C1=C(O)C(=O)N(c2ccc(S(N)(=O)=O)cc2)C1c1ccccc1F` (stereo not given), 106% (active).
To `CC(=O)N1CCN(c2ccccc2NC(=S)NC(=O)c2cc3ccccc3o2)CC1` belongs 12.9%.
As to `O=C(Nc1ccccc1-c1ccccc1)c1ccccc1[N+](=O)[O-]`, the rescue of ATP level is 9.09%.
The result for `C/C=C/c1ccc2c(c1)O[C@@H](CN(C)C(=O)C1CCOCC1)[C@H](C)CN([C@H](C)CO)S2(=O)=O` reads 7.79%; that for `CC(C)COC(=O)C1C2C=CC3(CN(C(C)c4ccc(Br)cc4)C(=O)C13)O2` (stereo not given), 4.94%; that for `COc1ccc(C(O)c2nc(-c3ccc(OC)nc3)cs2)cc1` (stereo not given), 4.92%.
The result for `C=CCNC(=O)c1cc2nc(C3CC3)cc(C(F)F)n2n1` reads -17.9%.
To `COc1ccc(NC(=O)Nc2ccc3c(c2)C(=O)N([C@@H](C)CO)C[C@H](C)[C@H](CN(C)C(=O)Nc2ccccc2)OCCCC[C@@H](C)O3)cc1` belongs 0.523%.
Regarding `COC(=O)C1=C(C)N(C)C(C)=C(C(=O)OC)C1c1cccc(Br)c1`, the rescue of ATP level is 89.2% (active).
Regarding `CCS(=O)(=O)N1CCC(C(=O)N2CCN(c3ccccc3)CC2)CC1`, the rescue of ATP level was 2.16%.
To `CCOc1ccc(C(CC(=O)O)n2cnnn2)cc1OC` (stereo not given) belongs 5.44%; to `COc1ccc(-c2cc(C(=O)n3cnc4ccccc43)c3ccccc3n2)cc1`, 87.1% (active).
The result for `O=C(CCl)NNc1nc(-c2ccccc2)c2cc(Cl)ccc2n1` reads 16.4%; that for `CCn1c(SCCC(C)C)nnc1-c1c[nH]c2ccccc12`, -7.75%; that for `O=C(Nc1ccc(Cl)cc1)c1cc2nc(C3CC3)cc(C(F)(F)F)n2n1`, 98.2% (active).
Regarding `Cn1c(=O)c2c(nc(CN3CCOCC3)n2Cc2ccccc2)n(C)c1=O`, the rescue of ATP level was 2.6%.
To `CCOC(=O)C1CCN(C(=O)Cn2cc(C#N)c3ccccc32)CC1` belongs 99.6% (active); to `CCCC(=O)Nc1ccc2c(c1)C(=O)N(C)C[C@@H](OC)[C@@H](C)CN(Cc1cncnc1)[C@@H](C)CO2`, -0.178%.
On to `COc1ccc(S(=O)(=O)N/N=C\c2ccc(OC)c(COc3ccc(C)cc3[N+](=O)[O-])c2)cc1`, for which the rescue of ATP level was 99.4% (active).
For the compound `C[C@@H]1CN([C@@H](C)CO)C(=O)Cc2cc(NC(=O)CCCCCC(=O)Nc3ccccc3N)ccc2O[C@H]1CN(C)C(=O)Nc1ccc(C(F)(F)F)cc1`, the rescue of ATP level was -13.1%.
The result for `C[C@@H]1CN([C@H](C)CO)C(=O)Cc2cc(NC(=O)Cn3cnnn3)ccc2O[C@H]1CN(C)Cc1ccc(Cl)c(Cl)c1` reads 18.5%.
To `CNC(=O)C[C@H]1CC[C@H]2[C@H](COc3ccc(NC(=O)Nc4ccc(F)cc4)cc3C(=O)N2C)O1` belongs 17.2%; to `O=C(/C=C/c1ccco1)Nc1ccc(Oc2ccccc2)cc1`, -25.3%; to `CCc1ccc(N2CC(C(=O)Nc3ccc(S(=O)(=O)Nc4nccs4)cc3)CC2=O)cc1` (stereo not given), 2.04%.
To `Cc1ccc(C2(c3ccc(C)cc3)NC(=O)N(Cc3c(C)noc3C)C2=O)cc1` belongs 195% (active).
On to `COc1ccccc1CNC(=O)COC(=O)c1sc(C)nc1C`, for which the rescue of ATP level is -4.29%.
In the case of `CCNC(=O)[C@H]1[C@H](CO)[C@H]2Cn3c(ccc(-c4ccc(OC)cc4)c3=O)[C@H]2N1Cc1ccccc1`, the rescue of ATP level was -6.11%.
Turning to `C[C@@H]1CN([C@H](C)CO)C(=O)c2cccc(NS(=O)(=O)c3ccc(F)cc3)c2O[C@@H]1CN(C)C(=O)Nc1ccc(F)cc1`, the rescue of ATP level is 3.07%.
For `Cc1ccccc1-n1c(SCC(=O)Nc2cccc3ccccc23)nc(O)cc1=O`, the rescue of ATP level was 7.58%.
In the case of `C/C(=C\c1ccccc1)C1NC(=O)c2c(sc3c2CCCC3)N1` (stereo not given), the rescue of ATP level is -22.3%.
As for `O=C(N[C@@H]1CC[C@H](CCn2cc(-c3ccccn3)nn2)O[C@@H]1CO)c1ccccc1`, the rescue of ATP level is 0.826%.
Turning to `O=C(CN1CCN(c2nc(-c3ccccc3)cs2)CC1)NCc1ccc2c(c1)OCO2`, the rescue of ATP level was 124% (active).
In the case of `Cc1ccc(NC(=O)C(=O)NCc2ccco2)c(C)c1`, the rescue of ATP level was 9.27%.
The result for `COc1ccc(C2(c3ccc(OC)cc3)NC(=O)N(CC(=O)Nc3cc(C)on3)C2=O)cc1` reads -1.37%.
To `OCCCNC(c1ccccc1)c1ccc(O)cc1` (stereo not given) belongs 116% (active).
To `CNC(=O)C[C@H]1CC[C@H]2[C@H](COc3ccc(NC(=O)c4cc(C)on4)cc3C(=O)N2C)O1` belongs 7.63%; to `CNC[C@H]1Oc2cc(-c3cccnc3)ccc2S(=O)(=O)N([C@@H](C)CO)C[C@H]1C`, -14.4%; to `CCCNC(=O)C[C@H]1CC[C@H]2[C@@H](COC[C@H](O)CN2C(=O)Nc2c(C)noc2C)O1`, 5.16%.
Turning to `O=C(Nc1cc(C(F)(F)F)ccc1Cl)c1cc2nc3c(c(C(F)(F)F)n2n1)CCCC3`, the rescue of ATP level was -15%.
Regarding `CO[C@@H]1CN(C)C(=O)c2ccc(NC(=O)c3cccc(Oc4ccccc4)c3)cc2OC[C@H](C)NC[C@@H]1C`, the rescue of ATP level was -3.89%.
The result for `Cc1c(Cl)c([N+](=O)[O-])nn1Cc1ccc(C(=O)N/N=C\c2cc(Cl)ccc2O)o1` reads 74.2% (active); that for `CCCN1C2CCCC1CC(NC(=O)c1cccc(OC)c1)C2` (stereo not given), -3.95%.
The result for `O=C(Nc1ccccc1)N1C[C@H]2[C@@H](c3ccccc31)[C@H](CO)N2Cc1ccc(F)cc1` reads 3.11%.
The result for `CS(=O)(=O)Nc1ccc2c(c1)[C@H]1C[C@H](CC(=O)NCc3ccc(Cl)cc3)O[C@@H](CO)[C@H]1O2` reads -4.85%; that for `CCOC(=O)c1c(NC(=O)CSc2nnc(CN3CCOCC3)n2C)sc2c1CCCC2`, -1.41%.
Turning to `O=C(c1c(F)cccc1Cl)N1CCN(c2ccccn2)CC1`, the rescue of ATP level was -10.5%.
The result for `CCOc1ccc(NC(=O)CN(C)C(=O)Cc2sc(C)nc2-c2ccc(F)cc2)cc1OCC` reads 8.47%; that for `O=C(NCc1ccc(Cl)c(Cl)c1)c1cccnc1`, 106% (active); that for `CCOc1ccc(CCNC(=O)Nc2ccccc2)cc1OCC`, 1.69%.
`CCOC(=O)c1c(NC(=O)CSc2cn(CC)c3ccccc23)sc2c1CCC2`: the rescue of ATP level was 15.7%.
For the compound `C[C@H]1CN([C@@H](C)CO)C(=O)Cc2cc(NC(=O)Cn3cnnn3)ccc2O[C@H]1CN(C)Cc1ccc(C(=O)O)cc1`, the rescue of ATP level is -21.6%.
As for `CC(C)NC(=O)N(C)C[C@@H]1Oc2ncc(-c3ccc(C(=O)N(C)C)cc3)cc2C(=O)N([C@H](C)CO)C[C@H]1C`, the rescue of ATP level was -0.478%.
To `CCC(=O)Nc1ccc2c(c1)C(=O)N(C)C[C@@H](OC)[C@@H](C)CN(Cc1ccccc1F)[C@H](C)CO2` belongs 10.8%; to `O=C(C[C@H]1C=C[C@@H](NC(=O)C2CCOCC2)[C@@H](CO)O1)NCC1CCCCC1`, -2.92%.
The result for `C[C@H]1CN([C@@H](C)CO)C(=O)Cc2cc(NC(=O)CCCN(C)C)ccc2O[C@@H]1CN(C)Cc1ccc(-c2ccccc2)cc1` reads 17.6%.
To `O=C(C[C@H]1C[C@@H]2c3cc(NC(=O)CC4CC4)ccc3O[C@@H]2[C@H](CO)O1)NCc1cccnc1` belongs -11%; to `CNC[C@H]1Oc2ncc(C#Cc3ccccc3F)cc2C(=O)N([C@H](C)CO)C[C@H]1C`, -12.3%.
For `O=C(c1cc2cc(F)ccc2[nH]1)N1CCN(c2ccc(F)cc2)CC1`, the rescue of ATP level is 0.946%.
The result for `C/C(=N\NC(=O)c1nc(C)cc(C)n1)c1ccccc1` reads 121% (active); that for `COc1ccccc1-c1cn(CC[C@H]2CC[C@@H](NC(=O)Cc3ccccn3)[C@@H](CO)O2)nn1`, 5.82%.
Turning to `Cc1c(C(C)(C)O)[nH]c2ccc(C#N)cc12`, the rescue of ATP level is 81.3% (active).
In the case of `C[C@H]1CN([C@@H](C)CO)C(=O)c2cc(C#CC3CCCCC3)cnc2O[C@@H]1CN(C)C(=O)Cc1ccccn1`, the rescue of ATP level was 16.9%.
The result for `Cc1ccc(C(=O)NC23CC4CC(CC(C4)C2)C3)c(Cl)c1` reads -14.4%; that for `CC(OC(=O)c1ccc2noc(-c3ccccc3)c2c1)C(N)=O` (stereo not given), 20.5%.
To `CNC(=O)C[C@H]1CC[C@@H]2[C@H](COc3ccc(NC(=O)C(C)C)cc3C(=O)N2C)O1` belongs 5.79%; to `CCOC(=O)c1c(NC(=O)CSc2nnc(C)c(=O)[nH]2)sc2c1CCC2`, 131% (active).
The result for `C[C@@H]1CCCCO[C@H](CN(C)S(=O)(=O)c2cn(C)cn2)[C@H](C)CN([C@@H](C)CO)C(=O)c2cc(NC(=O)Nc3ccc(C(F)(F)F)cc3)ccc2O1` reads 0.993%; that for `C[C@@H]1CN([C@@H](C)CO)C(=O)c2cc(C#CC3CC3)cnc2O[C@@H]1CN(C)C(=O)Cc1ccccn1`, 13.5%; that for `Cc1cccc(C)c1N1CCN(S(=O)(=O)N2CCCCC2)CC1`, -15%.
For the compound `COc1ccc(CN(C)C[C@H]2OCc3cn(nn3)CCCC(=O)N([C@@H](C)CO)C[C@@H]2C)cc1`, the rescue of ATP level was 11.6%.
Regarding `COCC#Cc1ccc2c(c1)O[C@H](CN(C)Cc1ccc3c(c1)OCO3)[C@H](C)CN([C@H](C)CO)S2(=O)=O`, the rescue of ATP level is 15.6%.
